According to ChEMBL document CHEMBL1961873, “Compounds: GSK PKIS; Assays: Nanosyn kinase panel” (2012):

Legend:
[1] = biological target: Serine/threonine-protein kinase PAK 6 (Homo sapiens) (UniProt Q9NQU5); conditions: at 1 µM;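 note: values are mean percent inhibition of PAK6 kinase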
[2] = test system: Tyrosine-protein kinase ABL1 (Homo sapiens), P00519 [E255K]; conditions: at 0.1 µM
[3] = test system: Tyrosine-protein kinase ABL1 (Homo sapiens), P00519 [E255K]; conditions: at 1 µM
[4] = test system: Tyrosine-protein kinase ABL1 (Homo sapiens), P00519 [H396P]; conditions: at 0.1 µM
[5] = test system: Tyrosine-protein kinase ABL1 (Homo sapiens), P00519 [H396P]; conditions: at 1 µM
[6] = test system: Tyrosine-protein kinase ABL1 (Homo sapiens), P00519 [M351T]; conditions: at 0.1 µM
[7] = test system: Tyrosine-protein kinase ABL1 (Homo sapiens), P00519 [M351T]; conditions: at 1 µM
[8] = test system: Tyrosine-protein kinase ABL1 (Homo sapiens), P00519 [Q252H]; conditions: at 0.1 µM
[9] = test system: Tyrosine-protein kinase ABL1 (Homo sapiens), P00519 [Q252H]; conditions: at 1 µM
[10] = test system: Tyrosine-protein kinase ABL1 (Homo sapiens), P00519 [T315I]; conditions: at 0.1 µM

Chain of Serine/threonine-protein kinase PAK 6 (Homo sapiens) (Q9NQU5 whole entry, looked up): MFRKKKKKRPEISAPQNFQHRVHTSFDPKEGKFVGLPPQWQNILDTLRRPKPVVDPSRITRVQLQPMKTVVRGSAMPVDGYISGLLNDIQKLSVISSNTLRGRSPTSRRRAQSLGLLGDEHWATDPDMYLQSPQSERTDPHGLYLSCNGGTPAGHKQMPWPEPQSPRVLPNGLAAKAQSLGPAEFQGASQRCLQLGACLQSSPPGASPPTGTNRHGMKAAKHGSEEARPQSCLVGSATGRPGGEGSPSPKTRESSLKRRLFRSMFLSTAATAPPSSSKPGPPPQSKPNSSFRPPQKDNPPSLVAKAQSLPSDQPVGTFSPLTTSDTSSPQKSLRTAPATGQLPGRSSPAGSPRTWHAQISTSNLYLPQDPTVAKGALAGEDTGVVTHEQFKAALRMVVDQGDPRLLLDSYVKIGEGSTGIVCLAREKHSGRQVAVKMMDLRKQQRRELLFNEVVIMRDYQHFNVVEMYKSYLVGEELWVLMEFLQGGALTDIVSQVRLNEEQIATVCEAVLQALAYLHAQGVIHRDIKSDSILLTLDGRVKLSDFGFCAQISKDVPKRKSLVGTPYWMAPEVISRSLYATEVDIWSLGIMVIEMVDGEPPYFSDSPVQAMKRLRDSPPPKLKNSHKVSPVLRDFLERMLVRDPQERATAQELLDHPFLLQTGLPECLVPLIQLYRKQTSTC

Compound	inhibition [1] [%]	inhibition [2] [%]	inhibition [3] [%]	inhibition [4] [%]	inhibition [5] [%]	inhibition [6] [%]	inhibition [7] [%]	inhibition [8] [%]	inhibition [9] [%]	inhibition [10] [%]
CCC(=O)Nc1ccc(C)c(-c2ccc(C(=O)NCC3CC3)cc2)c1	-9.47	2.13	2.73	3.96	4.29	2.37	1.29	3.29	4.63	2.76
COC(=O)Nc1nc2ccc(Sc3ccc(NC(=O)Nc4cc(C(F)(F)F)ccc4F)cc3)cc2[nH]1	1.21	-1.69	14.8	2.95	49.9	33.2	70.2	26.9	70.7	27.7
COc1cc2ncn(-c3cc(OCc4ccccc4C(F)(F)F)c(C(C)=O)s3)c2cc1OC	-3.04	1.66	4.89	4.51	5.12	1.37	6.24	4.93	4.96	1.88
NS(=O)(=O)c1ccc(N/N=C2\C(=O)Nc3ccc(-c4cnco4)cc32)cc1	-6.6	1.82	7.02	3.45	15.5	0.98	17.7	3.05	13.3	0.71
CS(=O)(=O)CCNCc1cc(-c2cc3c(Nc4ccc(OCc5cccc(F)c5)c(Cl)c4)ncnc3s2)cs1		2.18	4.04	4.45	5.71	2	5.07	4.77	6.1	4.15
NS(=O)(=O)c1ccc(Nc2cc(-c3ccc(O)c(F)c3)n[nH]2)cc1	-3.83	1.72	14.8	2.42	27.3	4.46	30.5	1.52	20	0.21
NS(=O)(=O)c1ccc(N/N=C2\C(=O)Nc3ccc(C(=O)NCCCn4ccnc4)cc32)cc1		5.15	10.9	5.17	14.3	0.91	14.2	5.21	13.1	3.66
NC(=O)c1cc(-c2ccncc2)cc(-c2ccccc2)c1N	-5.82	4.33	30.6	9.63	39.4	5.03	36.6	9.54	38.8	4.26
Cc1ccc(C(=O)NC(C)C)cc1-c1ccc(C(=O)NCC2CC2)cc1		-0.92	-0.81	-1.54	-1.16	-0.95	1.25	-2.61	-1.55	-1.99
O=C1Nc2ccc(I)cc2C1=Cc1cc(Br)c(O)c(Br)c1		1.89	6.01	4.06	6.63	1	4.74	3.44	7.29	2.84
O=C1Nc2ccccc2/C1=C/Nc1ccc(-n2cncn2)cc1		1.9	9.03	2.67	13.3	1.55	14.5	3.88	13.4	3.25
CN1CCN(CCCNc2nc3ccc(Oc4ccc(NC(=O)Nc5cc(C(F)(F)F)ccc5F)cc4)cc3[nH]2)CC1	-3.76	0.07	4.6	0.89	15	14.3	45.5	12.8	48.1	16.6
C#Cc1cccc(Nc2ncnc3ccc(OCCCCNCCS(C)(=O)=O)cc23)c1	-2.58	4.64	19.7	7.05	23	4.14	19.2	6.79	22.7	3.9
O=C(Nc1ccc(Oc2ccc3[nH]c(NC(=O)c4ccccc4)nc3c2)cc1)Nc1cc(C(F)(F)F)ccc1F	3.44	3.28	27	17	71	44.6	79.8	38.4	74.6	36.6
COc1cc(Nc2ncc3c(C)nc(-c4cccc(C(F)(F)F)c4)n3n2)cc(OC)c1OC	11.2	2.21	7.54	5.06	12.7	1.36	10.8	4.02	13.4	3.13
O=C(Nc1n[nH]c2cc(-c3ccccc3)ccc12)C1CC1	-4.61	10.5	46.5	20.2	67.5	19.3	68.6	14	48.4	36.3
Fc1ccc(-c2ncn(C3CCNCC3)c2-c2ccnc(Oc3ccc(Oc4ccccc4)cc3)n2)cc1	-1.92	1.84	2.14	2.93	3.2	-0.2	0.05	1.63	2.88	0.61

Compound	inhibition [1] [%]	inhibition [2] [%]	inhibition [3] [%]	inhibition [4] [%]	inhibition [5] [%]	inhibition [6] [%]	inhibition [7] [%]	inhibition [8] [%]	inhibition [9] [%]	inhibition [10] [%]
NCc1ccc(-n2c(-c3nonc3N)nc3cnccc32)cc1	-0.18	3.58	2.62	5.81	0.32	3.87	0.32	4.57	1.69	2.95
Cc1nnc(-c2ccc(C)c(-c3ccc(C(=O)NCc4ccc(Cl)cc4)cc3)c2)o1		2.64	6.05	3.3	11.6	-1.14	1.63	2.54	4.45	2.23
Fc1ccc(-c2ncn(CCCN3CCOCC3)c2-c2ccncc2)cc1	-7.59	0.23	0.13	0.23	-0.46	-2.27	1.4	-1.12	-0.09	-1.3
O=C(Nc1n[nH]c2cc(-c3cc(F)ccc3F)ccc12)C1CC1	-0.43	8.07	31.4	13.8	52.2	13	53.8	8.73	35.5	23.3
COc1cc(N2CCN(C(C)C)CC2)ccc1Nc1nc(Nc2ccc(F)cc2C(=O)NC[C@@H](O)CO)c2cc[nH]c2n1	-2.37	1.32	5.35	2.98	5.65	3.03	5.84	3.53	4.72	2.48
C[C@@H](Oc1cc(-n2cnc3ccc(OCC4CCN(C)CC4)cc32)sc1C(N)=O)c1ccccc1Cl	-3.14	0.13	4.51	2.87	9.39	-0.56	5.2	4.18	8.32	-2.27
COc1cc(Nc2ncc(-c3ccccc3)o2)cc(OC)c1OC		5.32	36.8	12.7	61.5	14.3	61.2	11.2	57.7	1.79
COc1cc(C)c(N(C)C(=O)CN(C)C)cc1Nc1nc(Nc2cccc(F)c2C(N)=O)c2cc[nH]c2n1	-3.09	-1.15	1.77	1.11	-0.41	0.41	-0.05	0.29	0.09	0.48
CN(C)CCCNc1nccc(-c2c(-c3ccc(F)cc3)nn3cc(C(F)(F)F)ccc23)n1	-4.04	1.96	5.43	4.54	4	4.09	3.29	3.28	5.19	1.28
CN(C)CCOc1ccc(-c2cc(-c3ccc4c(c3)CCC4=NO)c(-c3ccncc3)o2)cc1	1.93	-1.95	7.95	1.96	20.9	3.15	19.9	4.54	34.5	1.35
CCc1ccc(Oc2nccc(-c3c(-c4ccc(F)cc4)ncn3C3CCNCC3)n2)cc1	2.92	0.49	4.7	3.35	3.77	0.72	1.75	3.25	3.37	2.83
COc1cc(Nc2ncc3c(C)nc(-c4cccc(Oc5ccccc5)c4)n3n2)cc(OC)c1OC	-0.38	2.03	1.82	2.82	1.6	2.89	1.5	3.94	0.97	0.51
COc1ccc2ncn(-c3cc(O[C@H](C)c4ccccc4Cl)c(C(N)=O)s3)c2c1	1.83	1.19	2.26	3.99	9.15	0.34	5.61	2.81	4.72	0.33
CS(=O)(=O)CCNCc1ccc(-c2ccc3ncnc(Nc4ccc(OCc5ccccc5)c(Br)c4)c3c2)o1	-7.5	1.35	2.28	4.48	4.61	0.99	2.04	3.94	4.09	1.53
CCN(CC)Cc1ccc(Nc2nccc(-c3cnn4ncccc34)n2)cc1	-2.98	2.66	22.6	8.9	37.5	4.62	37.4	8.65	43.2	7.91
CCS(=O)(=O)c1ccc(OC)c(Nc2ncc(-c3ccccc3Cl)o2)c1	0.05	2.3	16.3	5.27	23.2	5.47	22	5.67	26.3	3.23
COc1cc2ncn(-c3cc(OCCc4ccccc4)c(C(N)=O)s3)c2cc1OC	-0.86	-1.76	6.39	2.33	10.4	-0.05	11.6	0.95	10.7	1.49
